Test results as given in PubChem BioAssay (EPA / NIEHS).
“And” between values parts separate entries of the source, which are not always exact repeats. Equal entries are not always repeated. Where a structure was tested more than once in an assay, its records may differ in their call. The source made the active and inactive calls. How the source made its calls: active means hit-call score of the fitted dose curve at least 0.9, where 1 is the maximum; inactive means score below 0.9.

What follows are compounds tested on CD69, CD69 (gene 969) (assay: BSK_LPS_CD69: BioMAP Diversity Plus: LPS Assay for CD69 Biomarker Activity (AID 2284303)). Settings: primary human HUVEC with PBMC.
Protocol: BSK_LPS is a cell-based, multiplexed-readout assay that uses umbilical vein endothelium and peripheral blood mononuclear cells, a human vascular primary cell co-culture, with measurements taken at 24 hours after chemical dosing in a 96-well plate.BSK_LPS_CD69 is an assay component measured in the BSK_LPS assay. It measures CD69 antibody related to regulation of gene expression using ELISA technology.Data from the assay component BSK_LPS_CD69 was analyzed at the endpoint, BSK_LPS_CD69, in the positive analysis fitting direction relative to DMSO as the negative control and baseline of activity. Using a type of binding reporter, gain or loss-of-signal activity can be used to understand protein changes. To generalize the intended target to other relatable targets, this assay endpoint is annotated to the 'cytokine' intended target family, where the subfamily is 'inflammatory factor'.
The levels of cell surface (or secreted, indicated by the prefix "s") biomarker endpoints were measured by ELISA. Overt cytotoxicity to cells in confluent adherent cultures (all systems other than the BT system) was assessed by measuring total protein levels using sulforhodamine B (SRB) staining in parallel cultures at the time of biomarker measurements, indicated as SRB endpoints. For proliferation assays for adherent cell types, individual cell types are cultured at sub-confluence and relative cell numbers quantified by SRB staining at time points optimized for each system (48 h: 3C and CASM3C systems; 72 h: BT and HDF3CGF systems; 96 h: SAg system). SRB was performed by staining cells with 0.1% SRB after fixation with 10% TCA and reading wells at 560 nm.Viability and proliferation of PBMC (T cells) was quantified by Alamar Blue reduction for the SAg and BT systems. For PBMC viability (referred to as PBMC Cytotoxicity within the assay endpoint names), cells were plated (75,000/well in a 96-well plate) and then chemical samples added for 1 h before addition of activators, SEB and TSST-1 (20 ng/mL final concentration each). Cells were incubated for 90 h. Then, Alamar Blue (20 uL/well) (Invitrogen, Cat DAL1100) was added for 6 h, and the plates were read with a fluorescence microplate reader at 546/580 nm (excitation/emission). For PBMC proliferation, cells were plated and activated as above but incubated for only 16 h prior to addition of Alamar Blue. Plates were read after 6 h.

Row | SMILES | AC50 | outcome
1 | OCCCC(F)(F)C(F)(F)C(F)(F)C(F)(F)C(F)(F)C(F)(F)C(F)(F)F | 52.1 µM (active) and 51.7 µM (active) | 
2 | FC(F)(F)C(F)(F)C(F)(F)C(F)(F)C(F)(F)CCI |  | inactive
3 | O=C(O)C(F)(F)C(F)(F)C(F)F |  | inactive
4 | O=C(O)C(F)(F)C(F)(F)C(F)(F)C(F)(F)C(F)(F)C(F)(F)C(F)(F)C(F)(F)C(F)(F)C(F)(F)C(F)(F)C(F)(F)F |  | inactive
5 | O=C(O)C(F)(OC(F)(F)C(F)(OC(F)(F)C(F)(F)C(F)(F)F)C(F)(F)F)C(F)(F)F (stereo not given) |  | inactive
6 | CCCCC(CC)COP(=O)(O)OCC(CC)CCCC (stereo not given) | 987 nM (active) | inactive
7 | FC(F)(F)C(F)(F)CNCC(F)(F)C(F)(F)F |  | inactive
8 | OCCCC(F)(F)C(F)(F)C(F)(F)F |  | inactive
9 | N=C(N)C(F)(F)C(F)(F)C(F)(F)C(F)(F)C(F)(F)C(F)(F)C(F)(F)F | 45 µM (active) and 14.9 µM (active) | 
10 | CCO[Si](CCC(F)(F)C(F)(F)C(F)(F)C(F)(F)C(F)(F)C(F)(F)F)(OCC)OCC |  | inactive
11 | O=S(=O)(OCC(F)F)C(F)(F)F |  | inactive
12 | OCC(F)(F)C(F)(F)C(F)(F)C(F)(F)C(F)(F)C(F)F |  | inactive
13 | O=S(=O)(OCCOC(F)(F)F)C(F)(F)F |  | inactive
14 | OCC(F)(F)C(F)(F)C(F)(F)C(F)F |  | inactive
15 | O=C(O)C(F)(F)C(F)(F)F |  | inactive
16 | CCCCCCCCC(F)(F)C(F)(F)C(F)(F)C(F)(F)C(F)(F)C(F)(F)F |  | inactive
17 | CC(C)(C)C(=O)CC(=O)C(F)(F)C(F)(F)C(F)(F)F |  | inactive
18 | Cc1ccc(S(=O)(=O)OCC(F)(F)C(F)(F)C(F)(F)C(F)(F)C(F)(F)C(F)F)cc1 | 7940 nM (active) | inactive
19 | FC(F)(F)C(F)(F)C(F)(F)C(F)(F)CCI |  | inactive

Row | SMILES | AC50 | outcome
20 | O=C(O)C(F)(F)C(F)(F)OC(F)(F)F |  | inactive
21 | FC(F)(F)C(F)(F)C(F)(F)C(F)(F)C(F)(F)C(F)(F)C(F)(F)Br |  | inactive
22 | C=C(C)C(=O)OCC(F)(F)C(F)(F)C(F)(F)C(F)(F)C(F)(F)C(F)(F)C(F)(F)F |  | inactive
23 | O=C(O)C=C(C(F)(F)F)C(F)(F)F |  | inactive
24 | COC(=O)CCC(F)(F)C(F)(F)C(F)(F)C(F)(F)F |  | inactive
25 | FC(F)(F)C(F)(F)C(F)(F)C(F)(F)C(F)(F)C(F)(F)C(F)(F)C(F)(F)CCS |  | inactive
26 | OCC(F)(F)C(F)(F)C(F)(F)C(F)(F)C(F)(F)C(F)(F)F |  | inactive
27 | FC(F)(Br)C(F)(F)C(F)(F)C(F)(F)C(F)(F)C(F)(F)Br |  | inactive
28 | O=C(O)C(F)(F)C(F)(F)C(F)(F)C(F)(F)F |  | inactive
29 | C=CC(F)(F)C(F)(F)C(F)(F)C(F)(F)C(F)(F)C(F)(F)C(F)(F)C(F)(F)C=C |  | inactive
30 | FC(F)(F)C(F)(F)C(F)(F)C(F)(F)C(F)(F)C(F)(F)C(F)(F)I |  | inactive
31 | C=C(C)C(=O)OCCC(F)(F)C(F)(F)C(F)(F)C(F)(F)C(F)(C(F)(F)F)C(F)(F)F |  | inactive
32 | O=C(O)C(F)(F)C(F)(F)C(F)(F)C(F)(F)C(F)(F)C(F)(F)C(F)(F)C(F)(F)Cl | 35.5 µM (active) and 40.7 µM (active) | 
33 | C=C(C)C(=O)OCC(F)(F)C(F)(F)C(F)(F)F |  | inactive
34 | FC(F)(I)C(F)(F)C(F)(F)C(F)(F)I |  | inactive
35 | FC1CC(F)(F)C(F)(F)C1(F)F (stereo not given) |  | inactive
36 | C=CC(=O)OCC(F)(F)C(F)(F)C(F)(F)C(F)(F)C(F)(F)C(F)(F)C(F)(F)F |  | inactive
37 | CCCCCCOC(=O)c1ccccc1O | 39.4 µM (active) and 46.4 µM (active) | 
38 | FC(F)(F)C(F)(F)C(F)(F)C(F)(F)C(F)(F)C(F)(F)C(F)(F)C(F)(F)F |  | inactive
